Measured values as given in PubChem BioAssay (NCI).
About 83,000 compounds went through this panel and 20% of them were active in at least one assay; those are over-represented in the sample as a whole.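 Values shown are percent growth following 48 h exposure of cells in 96-well plates to a single concentration of compound; below 10 was considered active.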 The source made the active and inactive calls.

Key:
Experiment in all cases: NCI-60 one-dose screen, 48 h (100 = growth as untreated, 0 = no growth, -100 = all killed)
Settings in all cases: 10 µM unless noted
[1] = tested on: NCI-H23 lung
[2] = tested on: NCI-H226 lung
[3] = tested on: NCI-H322M lung
[4] = tested on: HOP-62 NSCLC
[5] = tested on: NCI-H460 lung
[6] = tested on: HOP-92 NSCLC
[7] = tested on: NCI-H522 lung
[8] = tested on: A549/ATCC NSCLC
[9] = tested on: 786-0 renal
[10] = tested on: COLO 205 colon

Measured: growth

O=C(NCCc1ccc(O)c(O)c1)C12CC3CC(CC(C3)C1)C2
inactive: [1] 84.9% | [2] 93.7% | [3] 114% | [4] 74.3% | [5] 110% | [6] 65.5% | [8] 105% | [9] 87.9% | [10] 90%
active: [7] 9.83%

Nc1cc2c3c(cccc3c1)C(=O)N(CCN1CCCC1)C2=O
active: [2] -7.42% | [5] 2.15%
inactive: [1] 39.5% | [3] 54.5% | [4] 44.4% | [6] 27.5% | [7] 29.3% | [8] 14.8% | [9] 46.4% | [10] 14%

COC(=O)[C@]12CC[C@@H](C)[C@H](C)[C@@H]1C1=CC[C@@H]3[C@@]4(C)C(C=O)=C[C@@](C)(COC(C)=O)[C@@H]4C(=O)C[C@@]3(C)[C@]1(C)CC2
inactive: [1] 34.2% | [2] 38.7% | [3] 77.2% | [4] 50.1% | [5] 18.8% | [6] 47.7% | [7] 12.9% | [8] 14.2% | [9] 37.3%
active: [10] -9.64%

Clc1cc(Cl)cc(Nc2ccc3cc(OCCCN4CCOCC4)ccc3n2)c1
inactive: [1] 37.6% | [2] 68.5% | [3] 59.4% | [4] 22% | [5] 17.5% | [6] 27.5% | [8] 35.6%
active: [7] -21.1% | [9] -36.6% | [10] -51.3%

Nc1n[nH]c(-c2cc(Cl)ccc2O)c1-c1ccccc1
inactive: [1] 71.4% | [2] 70.5% | [3] 82.9% | [4] 83.6% | [5] 102% | [6] 73.1% | [7] 81.8% | [8] 82.3% | [9] 92.7% | [10] 101%

COC(=O)[C@]12CC[C@@H](C)[C@H](C)[C@@H]1C1=CC[C@@H]3[C@@]4(C)C(C=O)=C[C@@](C)(COC(=O)/C=C/c5ccccc5)[C@@H]4[C@H](O)C[C@@]3(C)[C@]1(C)CC2
active: [4] -5.38% | [5] -19.1% | [6] -5.49% | [7] -16.3% | [8] 3.82% | [9] -5.1% | [10] -37%
inactive: [1] 10.4% | [2] 10.1% | [3] 42%

CCCCCS(=O)(=O)Nc1ccc(C(=O)O)cc1
inactive: [1] 102% | [2] 98.9% | [3] 97.3% | [4] 98.2% | [5] 104% | [6] 105% | [7] 75.4% | [8] 87.4% | [9] 102% | [10] 104%

CC1OC(O[C@H]2/C=C/C=C/C=C/C=C/C=C/C=C/C=C/[C@H](C)[C@@H](O)[C@@H](C)[C@H](C)OC(=O)CC(O)CC(O)CCC(O)C(O)CC(O)C[C@]3(O)C[C@H](O)C(C(=O)O)C(C2)O3)C(O)[C@H](N)C1O (stereo not given in full)
active: [1] -29.7% | [2] -9.69% | [4] -82.5% | [5] -55.5% | [8] -89.9% | [9] -80%
inactive: [3] 20% | [6] 18.6% | [7] 16.2% | [10] 38.5%

CCn1c(C)nc2cc(C(N)=O)ccc21
inactive: [1] 94.3% | [2] 89.9% | [3] 86.8% | [4] 89.3% | [5] 101% | [6] 90.7% | [7] 90.7% | [8] 104% | [9] 96.3% | [10] 120%

COc1cc(/C=C/C(=O)c2cccc(-n3cc(-c4ccccc4)[nH]c3=O)c2)ccc1O
inactive: [1] 84.5% | [2] 105% | [3] 85.4% | [4] 129% | [5] 89.2% | [6] 45.3% | [7] 26.2% | [8] 66.7% | [9] 74% | [10] 100%

CCN(CCNc1ccc(C)c2sc3ccccc3c(=O)c12)CC(C)(C)O
inactive: [1] 86.7% | [2] 96.7% | [3] 90.4% | [4] 82.8% | [5] 30.3% | [6] 50.9% | [7] 74.2% | [8] 40.8% | [9] 70.4% | [10] 67.8%

COc1ccc(-c2nc3sccn3c2-c2cc(-c3cc(OC)c(OC)c(OC)c3)on2)cc1
active: [6] -17.4%
inactive: [1] 88.6% | [2] 116% | [3] 102% | [4] 106% | [5] 78.3% | [7] 87.9% | [8] 104% | [9] 96.6% | [10] 94.2%

Cc1ccc(C2SCC(=O)N2Cc2ccccc2)cc1 (stereo not given)
inactive: [1] 100% | [2] 96% | [3] 95.6% | [4] 104% | [5] 115% | [6] 81.7% | [7] 83.6% | [8] 102% | [9] 89.2% | [10] 109%

COc1ccc2[nH]c(O)c(/C=c3/cc4c(c(-c5cc(OC)c(OC)c(OC)c5)n3)=Nc3ccccc3-4)c2c1
inactive: [1] 50.7% | [2] 67.1% | [3] 92.6% | [4] 86.2% | [5] 71.6% | [6] 39.8% | [7] 50.4% | [8] 72.5% | [9] 67.1% | [10] 59.4%

N#CC1=C(/N=C/c2ccccc2)Oc2c(ccc3ccccc23)C1c1ccccc1 (stereo not given)
inactive: [1] 28.6% | [2] 52.9% | [3] 45.6% | [4] 21.1% | [5] 11.6% | [6] 50.4% | [8] 21% | [9] 23.2%
active: [7] -4.7% | [10] -23.2%

Cc1ccc(/C=C/c2c(C(=O)/C=C/c3ccc(C(F)(F)F)cc3)c(C)nc3ccccc23)cc1
active: [1] -31.3% | [2] -46.1% | [3] -1.68% | [4] -37.2% | [5] -69.6% | [6] -76% | [7] -10.5% | [9] -74.9% | [10] -24.3%
inactive: [8] 77.2%

CCCCCCCCCCN(CCCCCCCCCC)CC(=O)c1ccc2cc(Br)c3ccccc3c2c1
active: [5] -65.9% | [6] -77%
inactive: [1] 47.4% | [2] 99.4% | [3] 65.7% | [4] 96.4% | [7] 63.4% | [8] 82.3% | [9] 54.1% | [10] 104%

Cc1ccc2nc(NC(=O)CSc3nc(-c4ccccc4)c(C#N)c(=O)n3Cc3ccccc3)sc2c1
inactive: [1] 85.9% | [2] 85.2% | [3] 96.4% | [4] 77.8% | [5] 98.3% | [6] 54.9% | [7] 30.5% | [8] 104% | [9] 99.3% | [10] 104%

CC(=O)N1C(=S)NC(=O)C1Cn1c(-c2ccccc2)nc2ccccc21 (stereo not given)
inactive: [1] 95.2% | [2] 93.6% | [3] 96.8% | [4] 92.1% | [5] 105% | [6] 97.5% | [7] 86.9% | [8] 102% | [9] 102% | [10] 108%

CCCCCCCCCCCCCCCCCC1=NCCN1CCOC1=C(Cl)C(=O)c2ccccc2C1=O
inactive: [1] 79.4% | [2] 100% | [3] 80.5% | [4] 82.6% | [5] 98.3% | [6] 46.4% | [7] 13.8% | [8] 95.3% | [9] 98.3% | [10] 41.2%

COc1ccc2c(c1)O/C(=C\c1cccc(OCC(=O)Nc3nc(C)c(C)s3)c1)C2=O
inactive: [1] 19.4% | [2] 92.2% | [3] 103% | [4] 101% | [5] 88.8% | [8] 12.4% | [9] 17.7% | [10] 91.6%
active: [6] -75.4% | [7] -73.8%

Cn1c(=O)c2[nH]c(NN)nc2n(C)c1=O
inactive: [1] 107% | [2] 106% | [3] 118% | [4] 120% | [5] 101% | [6] 95.7% | [7] 99.9% | [8] 106% | [9] 98.7% | [10] 109%

N#Cc1nc2c(S(=O)(=O)c3ccc(Cl)cc3)c(N)n(Nc3cccc(Cl)c3)c2nc1C#N
inactive: [1] 44.7% | [2] 85.2% | [3] 30.8% | [4] 40.2% | [5] 65.7% | [7] 57.3% | [8] 43.3% | [9] 43.9% | [10] 72.5%
active: [6] -33.2%

C=C(C)[C@@H]1CC[C@]2(C(=O)NC3CCCCC3)CC[C@]3(C)[C@H](CC[C@@H]4[C@@]5(C)CCC(=O)C(C)(C)[C@@H]5CC[C@]43C)[C@@H]12
inactive: [1] 88.7% | [2] 74.6% | [3] 91.9% | [4] 97.7% | [5] 98.3% | [6] 81.5% | [7] 86.9% | [8] 85.6% | [9] 85.7% | [10] 103%

CCCCc1ccc(Nc2ccc(Nc3ccc(CCCC)cc3S(=O)(=O)O)c3c2C(=O)c2ccccc2C3=O)c(S(=O)(=O)O)c1
inactive: [1] 91.3% | [2] 79.7% | [3] 96.3% | [4] 99.5% | [5] 104% | [6] 59.4% | [7] 65% | [8] 102% | [9] 117% | [10] 101%

N#C/C(=C\c1ccc(-c2ccccc2F)o1)c1nc(-c2ccco2)cs1
inactive: [1] 85.5% | [2] 80.9% | [3] 94.1% | [4] 89% | [5] 95.1% | [6] 85.7% | [7] 81.5% | [8] 99.1% | [9] 104% | [10] 99.6%
